An excerpt weighted towards active compounds, which were near 27% of everything screened.
sEH inhibitor – soluble epoxide hydrolase inhibitors, primary screen, biochemical, human sEH; recombinant human sEH enzymatic activity assay; 0.34% of 91,000 active; inhibition, % at 2 µM; in the data active = inhibition above about 80%
sEH activator – soluble epoxide hydrolase activators, primary screen, biochemical, human sEH; activation, % at 2 µM; 0.04% of 91,000 active; purified human sEH enzymatic activity, activator screen; Bifunctional epoxide hydrolase 2 (Homo sapiens), P34913; in the data active = activation above about 37%
CYP2C19 inh – blockers of cytochrome P450 2C19 activity – biochemical, luminescence, ADME assay, primary screen; P33261; CYP2C19 Supersomes, luciferin-H EGE luminescence, 30 min; inhibition, % at 5 µM; 21% of 96,000 active;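 active = CYP2C19 inhibition above a set limit at 5 µM in the primary screen, cut at about 50% in these data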;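 also: plate controls were negative control wells for no effect and 2.5 mM tranylcypromine positive control for full effect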
Target sequence (P33261 whole entry, looked up): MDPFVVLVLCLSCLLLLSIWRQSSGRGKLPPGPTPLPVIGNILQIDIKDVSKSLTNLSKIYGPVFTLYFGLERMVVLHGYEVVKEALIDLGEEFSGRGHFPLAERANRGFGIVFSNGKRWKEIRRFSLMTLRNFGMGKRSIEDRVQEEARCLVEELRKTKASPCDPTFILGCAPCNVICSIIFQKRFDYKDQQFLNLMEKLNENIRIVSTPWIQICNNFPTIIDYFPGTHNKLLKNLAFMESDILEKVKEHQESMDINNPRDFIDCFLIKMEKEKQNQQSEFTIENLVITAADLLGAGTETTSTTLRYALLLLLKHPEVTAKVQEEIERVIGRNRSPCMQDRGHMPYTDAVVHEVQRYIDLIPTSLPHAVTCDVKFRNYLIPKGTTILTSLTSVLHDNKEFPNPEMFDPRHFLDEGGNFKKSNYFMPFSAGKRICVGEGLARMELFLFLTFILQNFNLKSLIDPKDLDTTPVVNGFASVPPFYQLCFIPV
CYP2C19 activ – human CYP2C19 activators, primary screen, biochemical, luminescence | Cytochrome P450 2C19 (Homo sapiens), P33261 | recombinant CYP2C19, luciferin-H EGE luminescence; hits give high values; 0 = fully inhibited enzyme, 1 = untreated enzyme | activation factor at 5 µM | 96,000 tested, under 10 active;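 active = activation factor of at least 2 at 5 µM in the primary screen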;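 also: 0 = wells with 2.5 mM tranylcypromine and 1 = vehicle-only wells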
CYP2C9 activ – human CYP2C9 activators, primary screen, biochemical, luminescence. Cytochrome P450 2C9 (Homo sapiens), P11712. recombinant CYP2C9, luciferin-H conversion; hits give high values; factor 1 = untreated enzyme, 0 = blocked. activation factor at 5 µM. 1.4% of 96,000 active. AID 1024, 2008;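 active = activation factor of 2 or more for CYP2C9 at a 5 µM dose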;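 also: 0 = sulfaphenazole-blocked wells and 1 = vehicle-only wells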
CYP2C9 inh – blockers of cytochrome P450 2C9 activity – biochemical, luminescence, ADME assay, primary screen; P11712; inhibition, % at 5 µM; 20% of 96,000 active; CYP2C9 Supersomes, luciferin-H conversion;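 active = blocking of liver enzyme CYP2C9 beyond about 50% at 5 µM, limit read from the data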
* hit, by the source's call; . = no result given.

SMILES | sEH inhibitor | sEH activator | CYP2C19 inh | CYP2C19 activ | CYP2C9 activ | CYP2C9 inh
O=C(NC1CCCc2ccccc21)C1CCC(CNS(=O)(=O)c2cccc3nsnc23)CC1 (stereo unspecified) | 62 | -63 | -6 | 1.1 | 1 | -2
Cc1ccc(NC(=S)NCc2ccc3c(c2)OCO3)c(C)c1 | -2 | 5 | 90* | 0.1 | 0.7 | 29
COC(=O)c1ccc(-c2cc(C(=O)O)c3cc4c(cc3n2)OCCO4)cc1 | 7 | -6 | 15 | 0.9 | 1 | 0
COc1cccc(C(=O)N2CCN(c3ncccn3)CC2)c1 | . | . | 70* | 0.3 | 0.7 | 32
CCOC(=O)c1sc(NC(=O)CSc2n[nH]c(-c3ccc(Cl)cc3Cl)n2)c(C#N)c1C | -3 | 2 | 34 | 0.7 | 0.2 | 76*
CCOC(=O)C1CCCN(c2cc(C)nc3cc(-c4ccc(F)cc4)nn23)C1 (stereo unspecified) | 10 | -9 | 40 | 0.6 | 0.3 | 67*
Clc1ccc(C(c2nnnn2C2CCCCC2)N(Cc2cccnc2)Cc2ccco2)cc1 (stereo unspecified) | 21 | -20 | . | . | . | .
Cc1cc(C)c(S(=O)(=O)N(C2=NCCS2)S(=O)(=O)c2c(C)cc(C)cc2C)c(C)c1 | -9 | 12 | . | . | . | .
O=C(CSc1nnc(Cn2nnc3ccccc32)o1)N(Cc1ccc(F)cc1)c1ccccc1 | -12 | 12 | 32 | 0.7 | 0.4 | 59*
COc1ccc(C)cc1S(=O)(=O)Nc1cccnc1 | . | . | 20 | 0.8 | 1 | 4
COc1cc2c(C(=O)N3CCN(c4ccccc4C)CC3)c(C)oc2cc1Br | . | . | 60* | 0.4 | 0.3 | 72*
O=C(Cc1ccc(Br)cc1)N1CCCCCC1 | -1 | -1 | 53* | 0.5 | 0.9 | 10
CCOC(=O)c1ccc(NC(=O)CSc2nc(NC(=O)c3ccccc3)c3c(C)c(C)oc3n2)cc1 | -9 | 6 | 60* | 0.4 | 0.2 | 76*
CN1CCN(c2ccc(Cl)cc2NS(=O)(=O)c2ccccc2Cl)CC1 | . | . | 19 | 0.8 | 0.8 | 17
COc1ccc(Nc2ncnc3c2oc2ccccc23)cc1 | -2 | 2 | 55* | 0.5 | 0.7 | 34
Cc1ccc(S(=O)(=O)NCCSc2nnnn2C)cc1 | -1 | 1 | 40 | 0.6 | 1 | -3
CC(C)NC(=O)CSCc1ccccc1Cl | -6 | 6 | 66* | 0.3 | 0.8 | 17
CCn1c(CNc2cccc(Cl)c2)nnc1SCC(=O)OC1CCCCC1 | 4 | -7 | 74* | 0.3 | 0.3 | 74*
Cc1ccnc(NC(=O)CCCOc2cc(=O)n(C)c3ccccc23)c1 | 5 | -6 | 1 | 1 | 1.3 | -33
CC(C)OC(=O)CSc1nnc(-c2ccc(O)cc2)n1Cc1ccccc1 | 5 | -6 | 64* | 0.4 | 0.6 | 37
COc1ccc(CCNC(=O)COC(=O)c2cnccn2)cc1 | 0 | 0 | 35 | 0.6 | 0.8 | 19
Cc1ccc(N(C(=O)Cn2nnc(-c3ccc(F)cc3)n2)C(CC(C)C)C(=O)NCC2CCCO2)cc1 (stereo unspecified) | -6 | 8 | 23 | 0.8 | 0.6 | 40
CCSc1nnc([C@H](Cc2c[nH]c3ccccc23)NC(=O)OC(C)(C)C)o1 | 8 | -9 | 28 | 0.7 | 0.8 | 18
Cc1ccc(NC(=O)CN2C(=O)C3CCCCN3C(=O)c3ccccc32)cc1 (stereo unspecified) | -6 | 4 | 10 | 0.9 | 0.9 | 13
CC(=O)NCc1nc2ccccc2n1Cc1ccccc1C | 11 | -8 | 16 | 0.8 | 1.1 | -8
SMILES | sEH inhibitor | sEH activator | CYP2C19 inh | CYP2C19 activ | CYP2C9 activ | CYP2C9 inh
CCN1CCN(c2nc(C)c3c(n2)CCCC3=O)CC1 | 2 | 0 | -18 | 1.2 | 0.9 | 12
CCCOC(=O)c1ccc(Oc2c(-c3ccc(O)cc3O)n[nH]c2C)cc1 | 4 | -7 | 87* | 0.1 | 0 | 98*
O=C(NCC(c1ccc(F)cc1)N1CCOCC1)c1ccc(Br)o1 (stereo unspecified) | . | . | 61* | 0.4 | 0.8 | 24
C=C(C)C(C)(C#CCN1CCCC1)OC(C)=O (stereo unspecified) | -6 | 9 | -5 | 1 | 1.1 | -9
Oc1ccc2[nH]cnc2c1CN1CCCCC1 | 4 | -4 | 9 | 0.9 | 1.1 | -15
O=[N+]([O-])c1ccc(/C=N/Nc2nc(-c3ccccc3)c3cc(Br)ccc3n2)o1 | -10 | 9 | -4 | 1 | 1 | -2
CCOCC(O)CS(=O)(=O)c1ccccn1 (stereo unspecified) | -10 | 8 | -2 | 1 | 1.1 | -7
Cc1ccc(NC(=O)c2sccc2SCc2cccc(C(F)(F)F)c2)cc1 | -7 | 7 | 69* | 0.3 | 0.3 | 74*
COc1ccc(/C=C2/SC(=O)N(NS(=O)(=O)c3ccccc3)C2=S)cc1OC | 8 | -6 | -6 | 1.1 | 0.3 | 70*
CCOC(=O)c1c(-c2ccc(C)o2)csc1NC(=O)CSc1nnc(C)s1 | -11 | 10 | 88* | 0.1 | 0 | 96*
Cc1cc(-c2nn3c(-c4ccccc4)nnc3s2)c2ccccc2n1 | -1 | 2 | 79* | 0.2 | 0.7 | 32
C#CCn1c(=NC(=O)c2cccs2)sc2cccc(OCC)c21 | 4 | -5 | 5 | 0.9 | 0.3 | 68*
CCOC(=O)c1ccc(NS(=O)(=O)c2cc(-c3nnnn3C(C)C)ccc2OC)cc1 | -17 | 20 | 90* | 0.1 | 0.1 | 91*
Cc1ccc(NS(=O)(=O)c2ccc(OCC(=O)N3CCOCC3)cc2)cc1 | -13 | 13 | 57* | 0.4 | 0.5 | 47
Cc1ccc(C(=O)c2coc3ccc(O)c(Cl)c23)cc1 | 2 | 1 | 54* | 0.5 | 0.9 | 6
c1ccc2c(N3CCCC3)nc(-c3ccncc3)nc2c1 | 4 | -5 | 84* | 0.2 | 0.5 | 48
c1ccc(-c2nnc(CSc3nnc(-c4cccs4)o3)o2)cc1 | 3 | -2 | . | . | . | .
CC(=O)Nc1ccc(OCC(O)CN2CCN(S(=O)(=O)c3ccc(NC(C)=O)cc3)CC2)cc1 (stereo unspecified) | -19 | 14 | 25 | 0.7 | 0.3 | 70*
CC1NC2(C(=O)N(Cc3ccccc3)c3ccccc32)C2C(=O)N(c3ccccc3)C(=O)C12 (stereo unspecified) | -3 | 2 | 16 | 0.8 | 1 | 0
CCOc1ccc(C(=O)NC(=S)Nc2ccccc2N2CCC(C)CC2)cc1[N+](=O)[O-] | 6 | -4 | 27 | 0.7 | 0.3 | 72*
COCCCNC(=O)C(=O)N/N=C/c1ccc(OCC(=O)Nc2cccc(Cl)c2C)c(OC)c1 | -5 | 5 | 9 | 0.9 | 1 | 3
Cn1c(NC(=O)c2cc(-c3ccc4c(c3)OCO4)nc3ccccc23)cc(=O)n(C)c1=O | -3 | 6 | 30 | 0.7 | 0.3 | 73*
CC12C=CC3(CN(Cc4ccccc4)C(=O)C3C1C(=O)NCc1ccco1)O2 (stereo unspecified) | -1 | -1 | -2 | 1 | 1 | 2
